# Assay outcomes from PubChem.
# Shown are actives, neighbours in structure and some others; about 0.69% of the full set was active somewhere.
# PfHsp90 yeast 2 = growth inhibition of PfHsp90-expressing yeast, primary screen, antimalarial PfHsp90 inhibitor project, S. cerevisiae, BacTiter-Glo luminescence, single point, set 2. inhibition, % at 9.4 µM. AID 504621, 2011. BacTiter-Glo ATP, 48 h; yeast lacking PDR1 and PDR3 efflux regulators. hit rate 0.32% among 310,000;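 active = every replicate shows inhibition above about 80%, whatever the replicate mean, limit read from the data; inconclusive = mean inhibition reaches the set limit but some replicate falls short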
# E coli growth-1 = E. coli growth inhibition, primary screen, OD600; Escherichia coli growth, 23 h; active compounds read low; OD600 absorbance (concentration not given with the values); hit rate 0.21% among 330,000; AID 1053175, 2014;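 active = OD600 absorbance below the run mean of sample wells minus 3.6 SD, in any replicate, cut at about 0.56 in these data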
# phage Ecoli inh = growth loss of phage-infected E. coli, primary screen, RecBCD inhibitor project, absorbance, with phage, HTS. inhibition, % at 11.9 µM. hit rate 0.26% among 360,000; in the data active = inhibition above about 11%
# AddAB inh = growth inhibition of E. coli expressing H. pylori AddAB, primary screen, AddAB inhibitor project, absorbance; inhibition, % at 11.9 µM; hit rate 0.29% among 330,000; AID 435030, 2010; in the data active = inhibition above about 12%
# E coli growth-2 = E. coli V3065 growth inhibition, primary screen, counter-screen for AddAB inhibitor project, absorbance, OD600; AID 449728, 2010; 18 h; hit rate 0.27% among 330,000; inhibition, % at 11.9 µM;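 active = inhibition above the campaign's mean inhibition across all tested compounds plus 3 SD, cut at about 9.9% in these data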;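 also: uninfected addAB+ strain grown without phage in ampicillin broth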
# Tat export inh = E. coli Tat export inhibitors, primary screen, MC4100, TorA-mCherry reporter, fluorescence, single point. hit rate 0.036% among 340,000. inhibition, % at 10 µM. AID 488895, 2010;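 active = mean replicate inhibition at least 50% and at least half of replicates individually reaching 50%; inconclusive = only one of the two criteria met; inactive = neither criterion met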;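 also: exported cargo escapes ClpAP degradation while cytoplasmic cargo is degraded and loses fluorescence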
# A number is an active result; - = inactive; ? = inconclusive; . = no result given.
SMILES,PfHsp90 yeast 2,E coli growth-1,phage Ecoli inh,AddAB inh,E coli growth-2,Tat export inh
Oc1c(Br)cc(Br)cc1/C=N/NC(=S)N[C@H]1CC2C=CC1C2 (some centres not stated),-,.,-,-,10,-
COc1ccc(C=NNC(=O)c2ccn[nH]2)cc1COc1ccc(Cl)cc1Cl,.,-,.,.,.,.
COc1cc(SC)ccc1C(=O)Nc1nc2ccccc2[nH]1,96,.,-,-,-,-
COCc1cnc(C)nc1N,-,-,-,-,-,-
Cc1nc2ccccn2c1C(=O)NN=Cc1ccc([N+](=O)[O-])o1,.,0.52,.,.,.,.
O=C(NN=Cc1ccccc1)c1ccc(-c2ccccc2)cc1,.,-,.,.,.,.
Cc1ccc(NC(=O)NNC(=O)c2cc3ccccc3cc2O)cc1C,-,-,-,-,-,-
CCOC(=O)c1ccc(N2C(=O)CC(N(C)CCc3ccc(OC)c(OC)c3)C2=O)cc1 (configuration not stated),112,-,-,-,-,-
Cc1ccc(N2C(=O)C3C4C=CC(CNC(=S)N5CCN(c6ccccn6)CC5)(O4)C3C2=O)cc1 (configuration not stated),104,.,-,-,-,-
O=C(NN1C(=O)/C(=C/c2ccc(O)c([N+](=O)[O-])c2)SC1=S)c1ccccc1Cl,104,-,-,-,-,-
COC1=C(C)C(=O)C2=C(C1=O)C1C3CC4=C(C(=O)C(OC)=C(C)C4=O)C(CNC(=O)C(C)=O)N3C(C#N)C(C2)N1C (configuration not stated),-,.,15,.,.,-
O=C(C1CCN(C2CC(=O)N(c3cccc(Cl)c3)C2=O)CC1)N1CCCC1 (configuration not stated),106,.,-,-,-,-
O=C(/C=C/c1ccccc1)NC(=S)NNC(=O)c1cccnc1,-,-,-,-,-,-
COc1ccc(N2CCN(C(=O)c3ccc(Br)cc3)CC2)c([N+](=O)[O-])c1,105,-,-,-,-,-
COc1ccc(NC(=O)CCC(=O)N/N=C/c2ccc([N+](=O)[O-])s2)cc1,116,.,-,-,-,-
Cc1ccc(N2C(=O)C3C4C=CC(CNC(=S)Nc5cccc(Cl)c5)(O4)C3C2=O)cc1 (configuration not stated),105,-,-,-,-,-
CCOc1ccc(C=NNC(=S)Nc2c(C)cccc2C)cc1,.,-,.,.,.,.
COc1cccc(C(=O)C[n+]2ccccc2C=NO)c1,.,-,.,.,.,.
CCOC(=O)C1=C(N)N2C(=O)C(C)SC2=C(C(=O)OCC)C1c1ccccc1 (configuration not stated),-,-,-,-,-,-
CCCCCCCCCCCCCCCC[n+]1cccc2ccccc21,106,0.092,-,-,-,-
O=C(NN=Cc1ccc([N+](=O)[O-])o1)C(O)c1ccccc1 (configuration not stated),.,0.44,.,.,.,.
NC(N)=N/N=C/c1ccc(OCc2ccc(Cl)cc2)cc1,.,.,-,-,-,-
COc1cccc(C=NNc2ccc([N+](=O)[O-])cn2)c1O,.,0.41,.,.,.,.
CCCNC(=O)c1nnsc1S(=O)c1ccc(Cl)cc1 (configuration not stated),105,-,-,.,.,-
O=[N+]([O-])c1ccc(NC(=S)NCCc2ccccc2)cc1,-,-,-,-,-,-
SMILES,PfHsp90 yeast 2,E coli growth-1,phage Ecoli inh,AddAB inh,E coli growth-2,Tat export inh
O=C1/C(=C/c2cccnc2)Oc2cc(OS(=O)(=O)c3ccccc3)ccc21,-,-,.,-,-,?
C=CCSC(=S)NC1CCS(=O)(=O)C1 (configuration not stated),-,0.5,-,-,-,-
CCN(CC)c1ccc(/C=C2/SC(=O)N(C(C)C)C2=O)o1,86,-,-,.,.,-
CCOC(=O)C1=CCC2c3c(c4ccccc4n3C)C(=O)C1N2Cc1ccccc1 (configuration not stated),.,-,.,.,.,.
C/C(C=NNC(=O)c1cc(C(C)C)[nH]n1)=C\c1ccccc1,.,-,.,.,.,.
CCCCCCC1CC(C)(C(C)=NNC(N)=O)OC1=O (configuration not stated),.,-,.,.,.,.
Cc1noc(C)c1COC(=O)c1cccc(S(=O)(=O)N2CCOCC2)c1,-,-,-,-,-,53
COc1ccccc1NC(=O)CN(Cc1ccco1)C(=O)c1cc2ccccc2o1,.,0.54,.,-,-,-
CCOc1ccc(NC(=O)Cn2cc(C(C)=O)c3ccccc32)cc1,-,-,-,-,-,-
Cc1ccccc1C[n+]1cccc2ccccc21,-,-,-,-,-,-
O=C(CCC(=O)Nc1cccc2ccccc12)NN=Cc1ccco1,.,-,.,.,.,.
O=c1[nH]cnc2c1ncn2C1OC(CO)C(O)C1O (configuration not stated),-,-,-,.,.,-
O=S(=O)(c1c(F)cccc1F)N(CCc1ccc(F)cc1)C[C@@H](O)COCc1ccccc1,120,.,-,.,.,-
CNCC(Cc1ccccc1)NCC(Cc1cccc2ccccc12)NCCc1ccc(C)cc1 (configuration not stated),.,0.048,.,.,.,.
Cc1ccc(NC(=O)c2ccc(-n3cccn3)c([N+](=O)[O-])c2)cc1,-,-,-,-,-,-
COc1cc(C=Cc2ccc3cccc([N+](=O)[O-])c3n2)ccc1OCC#N,.,-,.,.,.,.
Cn1c(SCC(=O)N/N=C/c2ccc([N+](=O)[O-])s2)nnc1-c1ccc(Cl)cc1,105,.,-,-,-,-
O=C(O)C=CC(=O)c1ccc2c(c1)CCc1ccccc1-2,.,-,.,.,.,.
Cc1cc(C(=O)NN=C2CCCC(=O)C2)c(C)n1-c1ccccc1,.,-,.,.,.,.
C=CCNc1ncnc2c1[nH]c1ccc(Cl)cc12,-,0.47,-,-,-,-
C[n+]1ccc(C(=O)NN=Cc2ccco2)cc1,.,-,.,.,.,.
CCn1cc(C(=O)NCC(C)C)c(=O)c2cc(F)c(N3CCN(C(=O)c4ccco4)CC3)cc21,-,-,-,-,-,-
O=C(N/N=C/c1ccccc1)c1ccco1,-,.,-,-,-,-
COC(=O)[C@@H]1[C@@H](C#N)C2(c3ccccc3-c3ccccc32)N(c2ccc(Cl)cc2)N1C#N,100,-,-,-,-,-
O=c1oc2ccccc2c(O)c1Cc1cc(Cl)c2cccnc2c1O,90,-,-,-,-,-
SMILES,PfHsp90 yeast 2,E coli growth-1,phage Ecoli inh,AddAB inh,E coli growth-2,Tat export inh
COc1cccc(C=NNC(=O)C(c2ccncc2)N2CCOCC2)c1 (configuration not stated),.,-,.,.,.,.
O=C(COc1ccccc1)NN=Cc1ccc([N+](=O)[O-])o1,.,-,.,.,.,.
Cc1ccc(CC(NC(=O)c2ccccc2)C(=O)NC(Cc2ccccc2)C(=O)O)cc1 (configuration not stated),-,-,-,-,-,-
NC(N)=NN=Cc1ccc(OCc2ccc(Cl)cc2Cl)cc1,.,0.048,.,.,.,.
NC(Cc1nc2ccccc2s1)=NO,.,-,.,.,.,.
NC1=NCC(Cc2ccccc2)N1CC1CCCCC1 (configuration not stated),.,-,.,.,.,.
Oc1c(Br)cc(C=Nn2c(-c3ccccc3)n[nH]c2=S)cc1Br,.,-,.,.,.,.
COC(=O)NN=Cc1ccc([N+](=O)[O-])o1,.,0.051,.,.,.,.
